These results are taken from PubChem BioAssay (NCATS).

Results filed as inconclusive are left out. Calls of active or inactive are those of the source. Calls follow the shape of the dose curve; as a rule, active = well fitted curve in the direction sought with a large enough effect in the signal ratio, with a control signal flat (not every such curve was filed as active); inconclusive = small, poorly fitted or top-dose-only effect, or a change in a side signal; inactive = no such curve, though single readings can be large or run the other way; the % refers to the signal ratio.

The assay can be described thus: qHTS Assay for Identification of Small Molecule Inducers of Hypoxia Response (AID 2120). The settings on record: hypoxia response reporter cells, beta-lactamase ratio readout; series mostly up to 104 µM. The text has this:
NIH Chemical Genomics Center [NCGC]
NIH Molecular Libraries Screening Centers Network [MLSCN]
National Institutes of Environmental Health Sciences [NIEHS]
National Toxicology Program [NTP]
Hypoxia-inducible factor-1 (HIF-1) is the major hypoxia-regulated transcription factor that controls cellular responses to low oxygen concentration. HIF-1 is composed of two subunits: hypoxia responsive HIF-1a and constitutively expressed HIF-1b, which is also known as aryl hydrocarbon receptor nuclear translocator. During hypoxic conditions, HIF-1a heterodimerizes with HIF-1b and translocates into the nucleus where the HIF-1 complex binds to the hypoxia-response element (HRE) and activates expression of target genes such as VEGF (vascular endothelial growth factor). The HIF-1 pathway is essential to normal growth and development, and is involved in the pathophysiology of cancer, inflammation, and ischemia.
Using a beta-lactamase reporter-gene under control of the hypoxia response element, a cell-based assay [CellSensor(TM) HRE-bla ME-180 developed by Invitrogen Corp.] was used to measure hypoxia-induced signaling. Library compounds were measured for their ability to induce the reporter gene activity. Compounds were screened in a titration series in 1536-well format. The inducers were identified based on the AC50 values derived from the screening data.
NCGC Assay Protocol Summary
2500 cells/5uL in Opti-MEM medium containing 0.5% dialyzed FBS, 0.1 mM NEAA, 1 mM sodium pyruvate and 10 mM HEPES was dispensed into 1536-well plates and cells were cultured at 37 degrees Celsius for 4-5 hours and then 23 nL of compounds or DMSO were delivered to each well using a pin tool. The plates were incubated at 37 degrees Celsius for 17 hours. 1 uL of CCF4-dye mixture was added to each well. After incubated at room temperature for 2.5 hours the plates were measured on an EnVision plate reader at Excitation 405nm, Emission1=460nm and Emission 2=530nm. The %Activity was determined from the ratio of 460nm/530nm.
`CCOc1ccc(NC(C)=O)cc1`: the result was inactive.
Take `CCCCC(CC)COC(=O)c1ccc(N(C)C)cc1` (stereo unspecified): the outcome was inactive.
Next, `COc1ccc(C(Cl)=C(c2ccc(OC)cc2)c2ccc(OC)cc2)cc1`: “inactive”.
Turning to `CCOc1ccccc1C(N)=O`, the outcome was inactive.
The entry for `COc1ccc(C(=O)c2ccccc2)c(O)c1` is “inactive”; for `C/C=C/c1ccc(O)c(OC)c1` it is “inactive”.
Take `COc1cc([C@H]2Oc3cc([C@H]4Oc5cc(O)cc(O)c5C(=O)[C@@H]4O)ccc3O[C@@H]2CO)ccc1O`: the outcome was inactive.
For the molecule `NC(=O)c1ccccc1O`, the outcome was inactive.
Regarding `O=C(O)c1ccc(S(=O)(=O)N(Cl)Cl)cc1`, the result was inactive.
Next, `OC[C@H]1O[C@@H]2O[C@H]3[C@H](O)[C@@H](O)[C@@H](O[C@H]4[C@H](O)[C@@H](O)[C@@H](O[C@H]5[C@H](O)[C@@H](O)[C@@H](O[C@H]6[C@H](O)[C@@H](O)[C@@H](O[C@H]7[C@H](O)[C@@H](O)[C@@H](O[C@H]8[C@H](O)[C@@H](O)[C@@H](O[C@H]1[C@H](O)[C@H]2O)O[C@@H]8CO)O[C@@H]7CO)O[C@@H]6CO)O[C@@H]5CO)O[C@@H]4CO)O[C@@H]3CO`: “inactive”; `NCCNc1cccc2ccccc12`: “inactive”.
